PABP polyA inh: PABP-poly(A) binding inhibition | P11940 | PABP-poly(A) RNA binding, fluorescence polarization | inhibition, % at 35 µM | hit rate 1% among 290,000 | AID 2014;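 further: calls also rest on retests at 20 µM and on dose response follow-up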
eIF4E-4G inh: eIF4E/eIF4G interaction inhibition in translation initiation | TR-FRET eIF4E-eIF4GI(517-606) binding, 2 h | inhibition, % at 21.7 µM | hit rate 0.37% among 220,000 | AID 782 | P63073+Q04637;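 active means inhibition above about 30%, limit read from the data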;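 further: 0% = full FRET control wells and 100% = background wells lacking eIF4GI fragment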
eIF4H FP inh: inhibitors of RNA binding by human eIF4H; inhibition, % at 35 µM; AID 2012; eIF4H fluorescence polarization binding assay; hit rate 0.94% among 290,000; Q15056;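 further: calls also rest on retests at 20 µM and on dose response follow-up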
PERK inhibitor: blocks human PERK kinase | Q9NZJ5 | CHO PERK-DD fusion, SEAP luminescence translation reporter | inhibition, % at 5.6 µM | hit rate 0.17% among 220,000;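 active means inhibition above the mean inhibition of all tested compounds plus 3 SD, set separately per screening campaign, cut at about 2.9% in these data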;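 further: PERK kinase domain activated by AP20187 dimerizer at 100 nM; 0% = DMSO with dimerizer and 100% = rapamycin at 8.4 µM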
MLLE-PAM2 inh: inhibitors of microRNA-mediated deadenylation, human PABP1 MLLE binding; P11940; GST-MLLE / FITC-PAM2 fluorescence polarization; inhibition, % at 20 µM; hit rate 0.36% among 360,000; AID 588489; in the data active means inhibition above about 35%, passing the limit was not always enough;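 further: plate controls were DMSO wells with GST-MLLE for no effect and wells lacking GST-MLLE protein for full effect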
Starred values were filed as active, the others as inactive; ? = inconclusive; · = not tested or not shown; + = active, no number. In the library only some 1.6% were active in any assay of this set; here they are far more common. Unless noted, how the calls were made is not given here.

SMILES	PABP polyA inh	eIF4E-4G inh	eIF4H FP inh	PERK inhibitor	MLLE-PAM2 inh
CCOC(=O)CC(NS(=O)(=O)c1ccc(OC)c(OC)c1)c1cccc([N+](=O)[O-])c1 (stereo not drawn)	15.1	1.8	7.1	-0.2	-7.5
Cc1ccc(-c2ccc(C(=O)NCCCNC(=O)c3cnccn3)o2)cc1Cl	2.5	·	-9.9	·	7.3
CCN(CC)C(=O)CSc1nnc2nnc3cc(Cl)ccc3n12	?	-2.5	?	0.9	67.1*
Cc1[nH]c2ccccc2c1/C=C/C(=O)c1ccncc1	52.2*	-1.8	72.1*	-0.8	-75.1
O=C(O)c1ccc(COc2ccc(/C=N/NC(=O)c3cccs3)cc2)cc1	58.2*	-14.4	-0.7	-0.2	-111.3
CCOC(=O)c1cc(-c2ccccc2)nc2nc(N(CC)CC)sc12	7.7	·	7.7	·	-0.3
O=C(OCc1cc(=O)n2c(n1)sc1ccccc12)c1ccc2c(=O)n3c(nc2c1)CCC3	52.4*	·	74.9*	·	-34.4
COc1ccc(CC(C)N2CCN(Cc3ccccc3)CC2)cc1OC (stereo not drawn)	10.4	·	-5.1	·	-5.8
COc1ccc(C(N)CCc2ccc(C)o2)cc1 (stereo not drawn)	37.6*	-2.7	87.1	-0.7	-34.5
NC(=O)c1c(NC(=O)Cn2nc(C(=O)O)c3ccccc3c2=O)sc2c1CCC2	3.6*	8.7	?	0.0	-0.5
CC(=O)Nc1ccc(-c2ccnc3c2CC(C(=O)Nc2cccc(OC(F)(F)F)c2)O3)cc1 (stereo not drawn)	·	·	·	·	-6.8
COc1ccc(OC)c(-c2csc(NC(=O)Cn3[nH]c(=O)c4ccccc4c3=O)n2)c1	-1.1	42.1*	-17.1	-0.4	-19.0
O=C(C[C@@H]1C/C=C\C[C@H](Cc2ccc(F)cc2)C(=O)OC[C@H]2CCCN2C1=O)N[C@H](CO)Cc1ccccc1	·	·	·	·	1.2
CN(C(=O)c1cccc(NC(=O)Cc2ccc(NC(=O)C3CCCN(C(=O)CCc4ccccc4)C3)cc2)c1)C1CCCCC1 (stereo not drawn)	·	·	·	·	-8.2
CCCn1c(C)cc(C(=O)CN2C(=O)c3cccc(N)c3C2=O)c1C	94.6*	-0.8	85.4*	-1.0	12.1
CC(C)CNc1ncnc2c1ncn2[C@H]1CN(Cc2ccc(C(=O)O)cc2)C[C@@H](CO)O1	·	·	·	·	-0.1
CCOC(=O)C1(Cc2cccc(OC)c2)CCCN(Cc2cc(C(C)C)n[nH]2)C1 (stereo not drawn)	-0.4	1.4	1.4	0.2	0.3
O=C(O)c1cc(S(=O)(=O)NCCCN2CCCC2=O)ccc1Cl	·	·	·	·	-14.9
COc1ccccc1N1C(=N)S/C(=C\c2ccc(-c3ccccc3C(=O)O)o2)C1=O	4.1	17.4	58.7*	1.1	-88.9
CCOC(=O)CNC(=O)c1ccc(C)cc1	0.0	-2.1	-8.2	0.2	0.2
c1ccc2c(c1)nc1n2C2(N3CCOCC3)CCCC2C1N1CCOCC1 (stereo not drawn)	45.7*	·	56.8*	·	8.6
O=C(O)C1Nc2c(Cl)cc(Cl)cc2C2C=CCC12 (stereo not drawn)	78.4*	·	84.3*	·	-20.0
CSc1cccc(NC(=S)N(Cc2ccc(C)cc2)Cc2cccnc2)c1	-19.7	87.1*	0.0	-0.1	-16.2
CC(=O)c1ccc(NC(=O)C(C)OC(=O)COc2ccc(C#N)cc2)cc1 (stereo not drawn)	119.8*	-2.2	+	0.4	4.6
Nc1ccccc1NC1=CC(=O)CC(c2ccco2)C1 (stereo not drawn)	91.3*	-5.5	91.2*	0.2	-10.7
SMILES	PABP polyA inh	eIF4E-4G inh	eIF4H FP inh	PERK inhibitor	MLLE-PAM2 inh
Cc1c(OC(C)C(=O)NC(Cc2c[nH]c3ccc(O)cc23)C(=O)O)ccc2c1oc(=O)c1ccccc12 (stereo not drawn)	64.4*	·	81.2*	·	6.9
O=S(=O)(NCC(c1ccc2c(c1)OCO2)N1CCOCC1)c1ccc(Br)cc1 (stereo not drawn)	·	·	·	·	0.3
Cc1cc2cc(CNC(=O)Nc3ccccc3)ccc2n1C	4.3	0.5	10.7	0.6	62.9*
CCC1CC(C)(C(=O)Nc2ccc(S(N)(=O)=O)cc2)OC1=O (stereo not drawn)	11.6	2.1	-3.1	2.9*	5.5
O=C(Nc1cccc2ccccc12)c1nn(C23CC4CC(CC(C4)C2)C3)cc1[N+](=O)[O-]	7.8	-6.8	-0.1	-0.3	4.9
CCN(CC)C(=O)CSc1nnc2nnc3cc(C)ccc3n12	?	6.4	?	1.6	39.6*
Cc1c(Cl)ccc2c(C(N)=O)cc(-c3ccccn3)nc12	16.7	1.6	30.9	0.4	-0.9
Nc1ccccc1NC1=CC(=O)CC(c2ccccc2)C1 (stereo not drawn)	-6.6	4.6	3.5	1.2	·
CC(C)CC(=O)c1c(O)c(C=O)c(O)c2c1O[C@@]1(C)[C@@H](C2)C[C@H]2C[C@@H]1C2(C)C	·	·	·	·	2.2
COc1ccc([N+](=O)[O-])cc1/C=N/NC(=O)CNC(=O)c1cccc(F)c1	-5.0	3.3	-1.7	0.7	-5.4
CC(C)OC(=O)c1nn2c(C(F)(F)F)cc(-c3ccco3)nc2c1Cl	11.6	-0.3	17.7	1.4	-66.2
O=C(c1ccccc1)N(CCO)Cc1cc2cc3c(cc2[nH]c1=O)OCCO3	?	1.4	-6.7	-0.2	56.6*

Bioassay records as filed in PubChem BioAssay.
